# Source: the supplement of paper PMC6555819
# Legend:
# Experiment in all cases: PBM binding z-score (relative to random genomic background probes); higher = stronger binding; sequences stand for … in GC…GCGATTGACAGCGTAGAATGAAGG
# [1] = tested on: PPARg:RXRa DBDmut IVT, anti-RXR (DBD mutation: RXRa K156A/R161A, NR concentration 270 nM, RXRa partner concentration 90 nM)
# Procedure, shortened: (§1)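 Custom Agilent 4×180K protein-binding microarrays carried double-stranded probes. Their 34-nt variable regions held direct-repeat seeds, single-nucleotide variants, half-site ablations and random human genomic background sequences. Arrays were incubated 1 h with ligand-free nuclear receptor dimers in PBS pH 7.4, 2% milk, 0.02% Triton X-100, 1 mM DTT, 0.2 mg/mL BSA and 0.4 mg/ml salmon testes DNA. Antibodies against each partner (one per run) detected binding, and scanned fluorescence was regression-normalized. Binding z-scores use random background probes as reference.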
# [2] = tested on: PPARg:RXRa IVT, anti-PPARg (NR concentration 270 nM, RXRa partner concentration 90 nM)
# Procedure, shortened: as §1
# [3] = tested on: PPARg DBDmut:RXRa IVT, anti-PPARg (DBD mutation: PPARg1 K132A/R137A, NR concentration 270 nM, RXRa partner concentration 90 nM)
# Procedure, shortened: as §1
# [4] = tested on: PPARg DBDmut IVT, anti-PPARg (DBD mutation: PPARg1 K132A/R137A, NR concentration 270 nM)
# Procedure, shortened: as §1
# [5] = tested on: PPARg homodimer (NR concentration 180 nM)
# Procedure, shortened: as §1
# [6] = tested on: PXR:RXRa (NR concentration 270 nM, RXRa partner concentration 90 nM)
# Procedure, shortened: as §1
# [7] = tested on: PXR homodimer (NR concentration 270 nM)
# Procedure, shortened: as §1
# [8] = tested on: RARa:RXR (NR concentration 270 nM, RXRa partner concentration 90 nM)
# Procedure, shortened: as §1
# [9] = tested on: RARa homodimer (NR concentration 270 nM)
# Procedure, shortened: as §1
# [10] = tested on: RARb:RXRa (NR concentration 270 nM, RXRa partner concentration 90 nM)
# Procedure, shortened: as §1
Sequence,PBM binding z-score [1],PBM binding z-score [2],PBM binding z-score [3],PBM binding z-score [4],PBM binding z-score [5],PBM binding z-score [6],PBM binding z-score [7],PBM binding z-score [8],PBM binding z-score [9],PBM binding z-score [10]
AGAAAGAGGTTAAGATCAGGGAAACAGAATACAT,1.12,1.52,1.97,0.819,1.02,1.37,0.655,1.89,0.728,2.4
TCAGACAGGTGAAGGTAACACAGGTACGCAGTCG,2.57,1.37,-0.146,0.0418,1.19,1.02,0.463,1.28,0.787,1.32
ATATGTAGGTTACATCAGGGTCATTCAGGCTATG,7.19,7.69,2.46,2.26,2.46,4.24,2.65,4.06,1.01,2.77
GCATATAGTTAATACAAGGTGAAAGTCCGATTGT,0.418,0.597,0.14,1.15,0.564,0.322,0.372,0.691,0.956,0.235
CAAACTAGGTCAAGAGGTCAAAGCCCGCTTCCCG,8.12,8.64,4.39,2.45,7.29,6.42,1.66,7.68,2.35,5.54
GGAGCGAGGGCAAGTTGATAGCAGAGTTTGATGG,0.723,0.346,-0.895,-0.911,0.261,0.533,0.345,0.395,-0.343,2.56
GCTGCTAGGTCAACTGATGGTCAGCTACAGCTCG,4.96,3.94,-0.525,-0.577,1.97,1.62,-0.454,2.71,-0.247,4.15
CCTAGCAGGCCCATCTGGGTCACTCAAGGCTTGA,0.547,2.42,-1.01,-1.83,0.0647,0.362,-0.496,1.21,-0.257,0.978
ATATGTAGGTTAAGTGTCATTCAGGTTGGTTCGC,7.37,7.34,2.11,2.12,1.85,1.87,0.52,2.1,1.63,1.99
TCTAATAGTTGATTAGGGCAACCGAAACAGCGGA,1.74,1.56,0.711,0.3,0.347,0.323,-0.117,0.766,-0.402,0.915
CCGGCTGGGGCAAAGGTTACCATACTCAGTACGA,0.545,3.78,-0.945,-1.06,1.1,2.59,-0.422,3.83,-0.653,2.41
CAGCCTACGTCAGGGCCAGTATAGGAGGAACGTT,-0.745,-0.587,-0.356,-0.405,-0.116,-0.512,-0.548,0.00174,-0.296,-0.405
